In PubChem BioAssay (EPA / NIEHS) one finds outcome and AC50 data, which are given here for 7 molecules.

Inconclusive results are not listed. Calls of active or inactive are those of the source. How the source made its calls, unless noted: active means hit-call score of the fitted dose curve at least 0.9, where 1 is the maximum; inconclusive means response in the unintended direction; inactive means score below 0.9.

Experiment [1] deals with Estrogen receptor (Homo sapiens) (UniProt P03372). The experiment can be described thus: ATG_ERa_TRANS: Attagene TRANS-FACTORIAL HepG2 Assay for human Estrogen Receptor alpha (ERa) (AID 2282970). The conditions noted are these: HepG2 Attagene TRANS ERa GAL4 reporter, mRNA. The essentials:
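Liver-derived HepG2 cells expressing chimeric nuclear receptor-Gal4 proteins from transient transfection were exposed for 24 hours. Gain of reporter mRNA signal versus DMSO, read by capillary electrophoresis of FAM-labelled PCR products, was recorded.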

The target in experiment [2] is X-box-binding protein 1 (Homo sapiens) (UniProt P17861). Nature of the experiment: ATG_Xbp1_CIS: Attagene CIS-FACTORIAL HepG2 Assay for human X-box Binding Protein 1 (XBP1) (AID 2282972; active means hit-call score of the fitted dose curve at least 0.9, where 1 is the maximum; inactive means score below 0.9). The conditions noted are these: HepG2 XBP1 cis-element reporter, Attagene multiplex; actives raise or lower the signal. The essentials:
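Multiplexed cis-reporter readout in transfected HepG2 liver cells. Exposure lasted 24 hours. Activity in either direction was fitted against DMSO as negative control and baseline.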

In experiment [3] the target is Bile acid receptor (Homo sapiens) (UniProt Q96RI1). The experiment can be described thus: ATG_FXR_TRANS: Attagene TRANS-FACTORIAL HepG2 Assay for Farnesoid X Receptor (FXR) (AID 2282979).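 Further: hits raise reporter mRNA above DMSO so AC50 marks FXR activation.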 The following applies: HepG2 Attagene TRANS FXR-GAL4 reporter transcription. An outline of the steps:
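Transient transfection of HepG2 with multiplexed GAL4-UAS reporter units; exogenous FXR-GAL4 chimera. Dose 24 h → TriZol RNA → oligo(dT) RT → PCR, 6-FAM primer extension, HpaI cut → CE. Gain vs DMSO.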

Experiment [4] deals with Oxysterols receptor LXR-alpha (Homo sapiens) (UniProt Q13133). The experiment can be described thus: ATG_LXRa_TRANS: Attagene TRANS-FACTORIAL HepG2 Assay for human Liver X Receptor alpha (LXRa) (AID 2282980). The following applies: HepG2 Attagene TRANS reporter, LXRa transactivation. The essentials: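 Transfect HepG2 with GAL4-UAS multiplex reporter constructs (TRANS format, chimeric receptor-GAL4); treat 24 h; extract RNA, reverse-transcribe, PCR-amplify, FAM-label, HpaI-digest; resolve fragments by capillary electrophoresis. Upward response vs DMSO.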

Experiment [5] deals with Oxysterols receptor LXR-beta (Homo sapiens) (UniProt P55055). The experiment can be described thus: ATG_LXRb_TRANS: Attagene TRANS-FACTORIAL HepG2 Assay for human Liver X Receptor beta (LXRb) (AID 2282981). The following applies: HepG2 Attagene TRANS GAL4-LXRb reporter, mRNA. An outline of the steps:
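Liver-derived HepG2 cells transfected with Gal4-responsive reporters were dosed for 24 h. Activation was scored as rise in reporter mRNA, by RT-PCR and capillary electrophoresis, above DMSO baseline.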

The nature of experiment [6]: ATG_M_06_TRANS: Attagene TRANS-FACTORIAL HepG2 Assay for M06 Transcription Factor (Internal Marker) (AID 2282983).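 Further: reporter transcript level by RT-PCR then capillary electrophoresis fluorescence.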 The following applies: HepG2 Attagene TRANS M06 internal marker reporter. An outline of the steps: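 Background control endpoint: reporter mRNA from transiently transfected HepG2 after 24 h dosing, detected by RT-PCR with capillary electrophoresis fluorescence. Analysed for gain versus DMSO.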

The target of experiment [7] is Transcriptional activator Myb (Homo sapiens) (UniProt P10242). The experiment can be described thus: ATG_Myb_CIS: Attagene CIS-FACTORIAL HepG2 Assay for human Myeloblastosis (Myb) Proto-Oncogene Transcription Factor (AID 2282986; active means hit-call score of the fitted dose curve at least 0.9, where 1 is the maximum; inactive means score below 0.9). The conditions noted are these: HepG2 Attagene CIS-FACTORIAL Myb reporter transcription; actives raise or lower the signal. An outline of the steps: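 Reporter mRNA is quantified by RT-PCR and capillary electrophoresis 24 h after dosing HepG2 cells transfected with cis-regulated reporter units, which track endogenous transcription factor activity. Gain and loss of signal are fitted versus DMSO baseline.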

The target in experiment [8] is Nuclear respiratory factor 1 (Homo sapiens) (UniProt Q16656). Nature of the experiment: ATG_NRF1_CIS: Attagene CIS-FACTORIAL HepG2 Assay for human Nuclear Respiratory Factor 1 (NRF1) Orphan Gene (AID 2282987; active means hit-call score of the fitted dose curve at least 0.9, where 1 is the maximum; inactive means score below 0.9). The conditions noted are these: HepG2 NRF1 cis-element reporter, Attagene multiplex; actives raise or lower the signal. The essentials: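 Endogenous NRF1-driven reporter transcription in transfected HepG2 cells after 24 h treatment. Readout: RT-PCR products, 6-FAM labelled and resolved by capillary electrophoresis; changes fitted both directions relative to DMSO.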

Experiment [9] is described as follows: ATG_NFI_CIS: Attagene CIS-FACTORIAL HepG2 Assay for human Nuclear Factor I (NFI) (AID 2282989; active means hit-call score of the fitted dose curve at least 0.9, where 1 is the maximum; inactive means score below 0.9). The conditions noted are these: HepG2 cis-regulatory reporter, NFI response element transcription; actives raise or lower the signal. An outline of the steps: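 Cells: human liver HepG2, transiently transfected with promoter-regulated reporter transcription units. Exposure 24 h. Detection: fluorescent RT-PCR products separated by capillary electrophoresis, normalised to DMSO negative control.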

In experiment [10] the target is Myc proto-oncogene protein (Homo sapiens) (UniProt P01106). The experiment can be described thus: ATG_Myc_CIS: Attagene CIS-FACTORIAL HepG2 Assay for human Myelocytomatosis (Myc) Proto-Oncogene Transcription Factor (AID 2282990; active means hit-call score of the fitted dose curve at least 0.9, where 1 is the maximum; inactive means score below 0.9). The following applies: HepG2, Attagene cis-reporter transcription factor activity; actives raise or lower the signal. The essentials:
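HepG2 cells transiently transfected with multiple cis-promoter-driven reporter transcription units, so endogenous TF activity is read. After 24 h compound exposure, reporter mRNA was quantified by RT-PCR, 6-FAM labelling, HpaI digestion and capillary electrophoresis; bidirectional fit versus DMSO.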

For experiment [11], the target named is Androgen receptor (Homo sapiens) (UniProt P10275). The experiment can be described thus: ATG_AR_TRANS: Attagene TRANS-FACTORIAL HepG2 Assay for human Androgen Receptor (AR) (AID 2282973). The following applies: HepG2 Attagene TRANS-FACTORIAL AR reporter transcription. The essentials:
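Steps: transfect HepG2 with multiple GAL4-UAS reporter transcription units (TRANS format, exogenous NR-Gal4 protein); dose 24 h; isolate RNA, reverse-transcribe, PCR-amplify, FAM-label, HpaI-digest; resolve by capillary electrophoresis. Positive direction vs DMSO.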

Experiment [12] is described as follows: ATG_GAL4_TRANS: Attagene TRANS-FACTORIAL HepG2 Assay for GAL4 (Internal Marker) (AID 2282976). The following applies: HepG2 Attagene TRANS GAL4 internal marker reporter. An outline of the steps: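 First, HepG2 cells were transfected with reporter units under GAL4-UAS control. Next, they were treated with chemical for 24 h. Finally, RNA was reverse-transcribed, PCR-amplified, FAM-labelled and resolved by capillary electrophoresis, with induction scored against DMSO.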

Experiment [13] is described as follows: ATG_M_32_TRANS: Attagene TRANS-FACTORIAL HepG2 Assay for M32 Transcription Factor (Internal Marker) (AID 2282984).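 Further: transcript level of a background control reporter unit measured by RT-PCR and capillary electrophoresis.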 The following applies: HepG2 Attagene TRANS M32 internal marker reporter. An outline of the steps: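 Fluorescence-detected mRNA induction, HepG2 liver cells, 24 h after dosing. Multiple GAL4-UAS reporter units introduced by transient transfection; background-control endpoint analysed for gain of signal against DMSO.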

The target in experiment [14] is Nuclear receptor subfamily 4 group A member 2 (Homo sapiens) (UniProt P43354). Nature of the experiment: ATG_NURR1_TRANS: Attagene TRANS-FACTORIAL HepG2 Assay for human Nuclear Receptor Related Protein 1 (NURR1) (AID 2282985). The conditions noted are these: HepG2 Attagene TRANS reporter, mRNA readout. An outline of the steps:
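Chimeric NR-Gal4 proteins were expressed in human HepG2 cells bearing GAL4-UAS reporter units, and induced reporter mRNA was quantified 24 h post-dosing by RT-PCR and capillary electrophoresis.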

Experiment [15] has as its target Estrogen-related receptor gamma (Homo sapiens) (UniProt P62508). Nature of the experiment: ATG_ERRg_TRANS: Attagene TRANS-FACTORIAL HepG2 Assay for human Estrogen-Related Receptor gamma (ERRg) (AID 2282977).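 Further: hits increase reporter signal over DMSO so potencies reflect activators.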 The following applies: HepG2 Attagene TRANS reporter, ERRg transactivation. An outline of the steps: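 Readout: fluorescent reporter-mRNA fragments resolved by capillary electrophoresis after RT-PCR and HpaI cut. Cells: transiently transfected HepG2 carrying GAL4-UAS reporters driven by exogenous NR-Gal4 chimeras, dosed 24 h. Activity fitted upward relative to DMSO baseline.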

Experiment [16] has as its target Steroid hormone receptor ERR1 (Homo sapiens) (UniProt P11474). Nature of the experiment: ATG_ERRa_TRANS: Attagene TRANS-FACTORIAL HepG2 Assay for human Estrogen-Related Receptor alpha (ERRa) (AID 2282971). The following applies: HepG2 Attagene TRANS reporter, ERRa transactivation. An outline of the steps:
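Reporter transcript induction was quantified by RT-PCR and capillary electrophoresis of FAM-labelled, HpaI-cut products after 24 h treatment of HepG2 cells carrying transiently transfected GAL4-UAS reporter units and an exogenous ERRa-Gal4 fusion; activity scored as increase over DMSO.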

Experiment [17] has as its target Glucocorticoid receptor (Homo sapiens) (UniProt P04150). The experiment can be described thus: ATG_GR_TRANS: Attagene TRANS-FACTORIAL HepG2 Assay for human Glucocorticoid Receptor (GR) (AID 2282978).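 Further: activators score as hits since higher reporter transcript over DMSO is fitted.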 The conditions noted are these: HepG2 Attagene TRANS GR reporter, mRNA transcription. The essentials: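 Readout is reporter transcript from a chimeric GR-Gal4 acting on GAL4-UAS in transfected human HepG2 liver cells after 24 h exposure, quantified by RT-PCR and capillary electrophoresis. Activation fitted upward against DMSO.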

In experiment [18] the target is Hepatocyte nuclear factor 4-alpha (Homo sapiens) (UniProt P41235). Nature of the experiment: ATG_HNF4a_TRANS: Attagene TRANS-FACTORIAL HepG2 Assay for human Hepatocyte Nuclear Factor 4 alpha (HNF4a) (AID 2282982). The following applies: HepG2 HNF4a transactivation reporter, mRNA readout. An outline of the steps: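 Using HepG2 liver cells transfected with GAL4-UAS reporter units, chemical-induced mRNA increases were assessed after 24 hours. Fluorescent RT-PCR fragments were separated by capillary electrophoresis and compared with DMSO negative controls.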

Chain of X-box-binding protein 1 (Homo sapiens) (P17861 whole entry, looked up): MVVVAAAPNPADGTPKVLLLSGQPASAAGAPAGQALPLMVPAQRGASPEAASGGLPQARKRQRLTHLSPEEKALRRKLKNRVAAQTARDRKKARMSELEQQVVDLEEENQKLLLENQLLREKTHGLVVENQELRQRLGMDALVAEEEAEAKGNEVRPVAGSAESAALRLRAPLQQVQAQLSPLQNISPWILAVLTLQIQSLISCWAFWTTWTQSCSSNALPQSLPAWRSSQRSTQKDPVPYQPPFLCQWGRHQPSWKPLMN
Chain of Nuclear respiratory factor 1 (Homo sapiens) (Q16656 whole entry, looked up): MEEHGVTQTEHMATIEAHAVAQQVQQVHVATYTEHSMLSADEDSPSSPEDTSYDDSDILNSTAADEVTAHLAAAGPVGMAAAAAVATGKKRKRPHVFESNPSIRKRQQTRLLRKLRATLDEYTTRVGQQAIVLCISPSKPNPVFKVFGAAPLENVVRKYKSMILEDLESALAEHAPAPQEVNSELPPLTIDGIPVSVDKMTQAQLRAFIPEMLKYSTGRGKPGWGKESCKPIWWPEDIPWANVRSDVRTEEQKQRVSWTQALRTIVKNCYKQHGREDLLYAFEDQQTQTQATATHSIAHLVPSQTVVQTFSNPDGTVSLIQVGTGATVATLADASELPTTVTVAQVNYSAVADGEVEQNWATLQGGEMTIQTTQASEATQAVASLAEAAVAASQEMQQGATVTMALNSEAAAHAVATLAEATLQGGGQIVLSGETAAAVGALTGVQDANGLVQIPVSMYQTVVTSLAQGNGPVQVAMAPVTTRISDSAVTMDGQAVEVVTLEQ
Chain of Oxysterols receptor LXR-beta (Homo sapiens) (P55055 whole entry, looked up, the tested form may be a part): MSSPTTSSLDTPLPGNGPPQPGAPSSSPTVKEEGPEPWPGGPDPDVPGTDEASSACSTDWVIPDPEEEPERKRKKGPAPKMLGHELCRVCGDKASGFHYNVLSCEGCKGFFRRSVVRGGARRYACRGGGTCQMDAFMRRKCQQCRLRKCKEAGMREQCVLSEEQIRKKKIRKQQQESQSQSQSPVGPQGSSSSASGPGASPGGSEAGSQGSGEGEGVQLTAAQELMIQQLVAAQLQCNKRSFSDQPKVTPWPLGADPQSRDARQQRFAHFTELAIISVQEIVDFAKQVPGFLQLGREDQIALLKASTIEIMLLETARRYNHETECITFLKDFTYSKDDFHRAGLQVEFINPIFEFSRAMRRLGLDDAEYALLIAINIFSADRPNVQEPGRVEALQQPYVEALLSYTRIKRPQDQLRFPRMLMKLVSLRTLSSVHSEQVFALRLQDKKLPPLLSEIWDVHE
Chain of Transcriptional activator Myb (Homo sapiens) (P10242 whole entry, looked up): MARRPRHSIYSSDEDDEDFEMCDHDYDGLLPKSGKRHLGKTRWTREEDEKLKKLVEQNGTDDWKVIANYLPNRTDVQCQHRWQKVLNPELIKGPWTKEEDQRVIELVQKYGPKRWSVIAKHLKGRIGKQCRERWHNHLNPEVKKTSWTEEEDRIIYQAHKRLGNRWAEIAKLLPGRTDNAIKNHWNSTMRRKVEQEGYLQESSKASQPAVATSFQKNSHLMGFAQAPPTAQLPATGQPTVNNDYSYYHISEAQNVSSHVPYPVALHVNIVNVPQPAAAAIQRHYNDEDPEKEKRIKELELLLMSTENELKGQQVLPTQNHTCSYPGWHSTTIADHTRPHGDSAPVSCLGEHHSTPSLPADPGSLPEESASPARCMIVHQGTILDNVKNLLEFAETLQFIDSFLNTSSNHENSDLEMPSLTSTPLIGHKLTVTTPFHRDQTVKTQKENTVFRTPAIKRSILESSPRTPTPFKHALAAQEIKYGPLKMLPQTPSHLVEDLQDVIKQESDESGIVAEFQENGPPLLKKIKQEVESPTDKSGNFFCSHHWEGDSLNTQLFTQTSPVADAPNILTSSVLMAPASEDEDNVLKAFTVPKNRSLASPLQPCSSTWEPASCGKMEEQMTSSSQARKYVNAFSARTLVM
Chain of Estrogen receptor (Homo sapiens) (P03372 whole entry, looked up, the tested form may be a part): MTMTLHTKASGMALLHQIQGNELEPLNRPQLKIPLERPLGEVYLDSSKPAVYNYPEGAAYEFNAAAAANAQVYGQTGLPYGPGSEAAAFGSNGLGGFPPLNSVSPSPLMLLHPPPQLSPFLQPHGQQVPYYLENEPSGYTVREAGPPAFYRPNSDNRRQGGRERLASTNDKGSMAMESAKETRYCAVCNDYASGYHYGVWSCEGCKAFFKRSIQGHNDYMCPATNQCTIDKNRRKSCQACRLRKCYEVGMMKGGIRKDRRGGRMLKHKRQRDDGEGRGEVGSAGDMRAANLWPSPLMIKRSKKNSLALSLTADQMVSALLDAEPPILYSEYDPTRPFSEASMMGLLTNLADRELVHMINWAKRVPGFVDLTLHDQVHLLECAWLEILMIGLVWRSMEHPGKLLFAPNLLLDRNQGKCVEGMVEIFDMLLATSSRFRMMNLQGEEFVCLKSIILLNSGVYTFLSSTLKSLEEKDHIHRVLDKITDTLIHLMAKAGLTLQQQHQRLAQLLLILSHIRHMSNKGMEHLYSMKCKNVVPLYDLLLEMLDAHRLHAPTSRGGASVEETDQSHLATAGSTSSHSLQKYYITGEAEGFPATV
Chain of Estrogen-related receptor gamma (Homo sapiens) (P62508 whole entry, looked up, the tested form may be a part): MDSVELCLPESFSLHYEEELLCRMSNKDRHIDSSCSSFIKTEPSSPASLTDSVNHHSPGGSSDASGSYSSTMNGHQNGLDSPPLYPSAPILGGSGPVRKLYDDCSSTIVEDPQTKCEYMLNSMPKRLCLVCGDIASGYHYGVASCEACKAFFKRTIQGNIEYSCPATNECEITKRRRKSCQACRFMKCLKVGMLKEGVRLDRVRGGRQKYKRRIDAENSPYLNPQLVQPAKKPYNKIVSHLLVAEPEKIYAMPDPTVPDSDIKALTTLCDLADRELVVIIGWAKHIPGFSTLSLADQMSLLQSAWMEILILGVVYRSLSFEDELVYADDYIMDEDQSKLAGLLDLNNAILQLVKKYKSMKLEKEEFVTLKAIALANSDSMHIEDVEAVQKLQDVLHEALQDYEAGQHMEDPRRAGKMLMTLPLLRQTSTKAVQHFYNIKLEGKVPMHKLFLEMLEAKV
Chain of Bile acid receptor (Homo sapiens) (Q96RI1 whole entry, looked up, the tested form may be a part): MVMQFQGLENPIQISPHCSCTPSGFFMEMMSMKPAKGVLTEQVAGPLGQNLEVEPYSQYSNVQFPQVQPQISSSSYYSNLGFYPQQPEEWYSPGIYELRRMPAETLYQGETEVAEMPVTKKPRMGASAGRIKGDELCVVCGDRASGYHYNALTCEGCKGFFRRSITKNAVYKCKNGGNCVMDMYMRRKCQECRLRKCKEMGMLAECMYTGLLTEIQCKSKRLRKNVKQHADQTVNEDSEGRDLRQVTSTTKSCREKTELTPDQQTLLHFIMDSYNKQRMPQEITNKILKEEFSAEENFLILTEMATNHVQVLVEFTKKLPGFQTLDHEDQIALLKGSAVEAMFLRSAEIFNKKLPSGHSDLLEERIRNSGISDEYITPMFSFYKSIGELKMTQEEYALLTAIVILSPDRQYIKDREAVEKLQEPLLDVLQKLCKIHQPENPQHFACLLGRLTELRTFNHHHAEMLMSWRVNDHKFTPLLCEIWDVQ
Chain of Myc proto-oncogene protein (Homo sapiens) (P01106 whole entry, looked up): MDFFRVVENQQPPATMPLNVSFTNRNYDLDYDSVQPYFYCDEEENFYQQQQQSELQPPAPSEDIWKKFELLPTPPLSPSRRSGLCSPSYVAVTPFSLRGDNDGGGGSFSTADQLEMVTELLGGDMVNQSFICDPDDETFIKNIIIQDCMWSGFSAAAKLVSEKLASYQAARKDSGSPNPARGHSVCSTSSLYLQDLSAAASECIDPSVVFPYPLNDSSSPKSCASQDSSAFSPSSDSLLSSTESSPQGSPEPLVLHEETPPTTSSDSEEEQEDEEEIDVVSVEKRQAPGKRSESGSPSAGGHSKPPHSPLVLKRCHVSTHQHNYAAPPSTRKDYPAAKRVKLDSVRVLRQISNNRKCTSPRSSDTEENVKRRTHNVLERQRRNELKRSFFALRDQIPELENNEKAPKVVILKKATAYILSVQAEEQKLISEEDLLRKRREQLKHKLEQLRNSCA
Chain of Androgen receptor (Homo sapiens) (P10275 whole entry, looked up, the tested form may be a part): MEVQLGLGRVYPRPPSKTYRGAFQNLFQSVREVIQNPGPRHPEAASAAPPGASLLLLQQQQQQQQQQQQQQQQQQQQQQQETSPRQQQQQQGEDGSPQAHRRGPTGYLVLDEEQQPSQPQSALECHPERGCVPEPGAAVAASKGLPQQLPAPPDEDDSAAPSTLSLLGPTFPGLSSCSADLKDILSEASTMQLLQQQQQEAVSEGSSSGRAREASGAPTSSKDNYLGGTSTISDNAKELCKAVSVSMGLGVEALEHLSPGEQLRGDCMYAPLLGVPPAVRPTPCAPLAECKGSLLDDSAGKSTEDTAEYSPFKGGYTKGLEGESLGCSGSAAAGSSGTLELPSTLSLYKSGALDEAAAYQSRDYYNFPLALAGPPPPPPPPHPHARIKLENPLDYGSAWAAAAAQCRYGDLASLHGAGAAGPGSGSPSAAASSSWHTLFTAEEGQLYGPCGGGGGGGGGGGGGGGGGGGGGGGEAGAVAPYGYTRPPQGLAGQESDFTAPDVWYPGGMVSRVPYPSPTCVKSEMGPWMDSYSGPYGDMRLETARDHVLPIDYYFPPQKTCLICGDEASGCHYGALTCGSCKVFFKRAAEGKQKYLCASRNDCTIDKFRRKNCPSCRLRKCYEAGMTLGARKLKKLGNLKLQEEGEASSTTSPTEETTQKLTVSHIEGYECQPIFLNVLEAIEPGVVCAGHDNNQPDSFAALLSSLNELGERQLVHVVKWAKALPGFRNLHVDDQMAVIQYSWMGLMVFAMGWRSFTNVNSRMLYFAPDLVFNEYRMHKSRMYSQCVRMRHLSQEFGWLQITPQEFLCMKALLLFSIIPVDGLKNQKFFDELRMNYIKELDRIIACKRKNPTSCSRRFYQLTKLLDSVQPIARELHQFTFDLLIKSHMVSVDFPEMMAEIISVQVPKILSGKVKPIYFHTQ

Regarding `CCCCCCCCCCCCN(C)C`, the outcome in [1], in experiment [3], in experiment [4], in [5], in experiment [6] and in experiment [7] was inactive. For the same molecule, the AC50 in experiment [2] was 53.9 µM (active); in [8], 54.2 µM (active); in experiment [9], 57.2 µM (active); in experiment [10] it was 50.9 µM (active).
As for `C=CC(Cl)CCl` (stereo not given), the molecule was called inactive in experiment [2], in experiment [11], in experiment [3], in experiment [6], in [7] and in experiment [8]. The outcome in experiment [9] and in experiment [10] was inactive.
With `BrCC(Br)c1ccccc1` (stereo not given), the result in experiment [2], in [11], in experiment [12], in experiment [3], in experiment [6] and in [13] was inactive. Further, the result in experiment [14], in [7], in experiment [8], in experiment [9] and in experiment [10] was inactive.
`O=C/C(Cl)=C(/Cl)C(=O)O`: the AC50 in [1] was 156 µM (active). Besides, the molecule was called inactive in experiment [2], in [15], in [3], in [4], in experiment [5] and in experiment [6]. The molecule was classed as inactive in experiment [13], in experiment [14], in experiment [7], in [9] and in [10].
With `CCCCN(CCCC)C(=S)S`, the call in [1], in [15], in [5], in [6], in experiment [9] and in experiment [10] was inactive. Further, the AC50 in [2] is 70.5 µM (active); in experiment [7], 100 µM (active); in experiment [8], 152 µM (active).
As for `CCOP(=S)(OCC)O/N=C(\C#N)c1ccccc1`, the molecule was classed as inactive in experiment [16], in experiment [2], in experiment [12], in [15], in experiment [17] and in experiment [3]. Also, the molecule was classed as inactive in [7], in experiment [8], in [9] and in [10].
On to `FC(F)OCC(F)(F)C(F)(F)F`, for which the molecule was classed as inactive in experiment [16], in [2], in experiment [12], in experiment [3], in [18] and in [6]. In addition, the call in experiment [7], in experiment [8], in experiment [9] and in experiment [10] was inactive.

As a reminder, the AC50 is the concentration at which the activity in the assay is half-maximal.
